# Experiments:
# Test in all cases: DAPPL (digital affinity profiling via proximity ligation, sequencing); 10 mM Tris-HCl pH 7.5, 50 mM NaCl, 1 mM DTT, 4% glycerol, room temperature, 30 min; GST-TFs on glutathione beads, 16-mer random dsDNA library, 0.1% formaldehyde crosslink after washing; high values mean tight binding
# FEV = molecular target: T1, FEV (Homo sapiens, UniProt Q99581 1-238); details: protein: recombinant; tags: N-terminal GST; dsDNA, one strand shown
# T1 sequence: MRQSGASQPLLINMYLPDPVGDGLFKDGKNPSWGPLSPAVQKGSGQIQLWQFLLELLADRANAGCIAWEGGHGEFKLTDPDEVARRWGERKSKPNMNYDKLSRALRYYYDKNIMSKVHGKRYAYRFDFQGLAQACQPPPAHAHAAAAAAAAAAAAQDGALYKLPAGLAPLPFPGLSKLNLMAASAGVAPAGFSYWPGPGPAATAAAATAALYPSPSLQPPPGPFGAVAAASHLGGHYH
# Outline: (§1)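 Yeast served to express human transcription factors as GST fusions, which were then captured on glutathione beads and labelled with DNA barcodes. Pooled with a tag-only sample, they were incubated with 200 nmole of a 16-mer random double-stranded DNA library for 30 min at room temperature in Tris/NaCl/DTT/glycerol buffer, washed, crosslinked with 0.1% formaldehyde, ligated by proximity, amplified by PCR and sequenced. Dividing each hexamer's read frequency for a factor by its frequency for the tag-only sample gives the binding signal.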
# ETV5 = ETV5 (Homo sapiens, UniProt P41161 1-510); details: protein: recombinant; tags: N-terminal GST; dsDNA, one strand shown
# Outline: as §1
# HSF1 = HSF1 (Homo sapiens, UniProt Q00613 1-529); details: protein: recombinant; tags: N-terminal GST; chain copies: 3; dsDNA, one strand shown
# Outline: as §1
# SPIC = molecular target: T2, SPIC (Homo sapiens, UniProt Q8N5J4 1-248); details: protein: recombinant; tags: N-terminal GST; dsDNA, one strand shown
# T2 sequence: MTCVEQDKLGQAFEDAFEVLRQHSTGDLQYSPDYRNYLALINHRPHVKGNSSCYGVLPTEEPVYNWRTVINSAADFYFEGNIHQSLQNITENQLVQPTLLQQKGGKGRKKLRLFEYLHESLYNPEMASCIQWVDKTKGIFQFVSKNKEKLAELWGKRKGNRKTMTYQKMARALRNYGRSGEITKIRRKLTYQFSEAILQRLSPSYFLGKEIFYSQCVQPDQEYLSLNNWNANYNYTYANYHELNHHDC
# Outline: as §1
# ELF4 = ELF4 (Homo sapiens, UniProt Q99607 1-663); details: protein: recombinant; tags: N-terminal GST; dsDNA, one strand shown
# Outline: as §1
# ELK4 = molecular target: T3, ELK4 (Homo sapiens, UniProt P28324-2 1-405); details: protein: recombinant; tags: N-terminal GST; dsDNA, one strand shown
# T3 sequence: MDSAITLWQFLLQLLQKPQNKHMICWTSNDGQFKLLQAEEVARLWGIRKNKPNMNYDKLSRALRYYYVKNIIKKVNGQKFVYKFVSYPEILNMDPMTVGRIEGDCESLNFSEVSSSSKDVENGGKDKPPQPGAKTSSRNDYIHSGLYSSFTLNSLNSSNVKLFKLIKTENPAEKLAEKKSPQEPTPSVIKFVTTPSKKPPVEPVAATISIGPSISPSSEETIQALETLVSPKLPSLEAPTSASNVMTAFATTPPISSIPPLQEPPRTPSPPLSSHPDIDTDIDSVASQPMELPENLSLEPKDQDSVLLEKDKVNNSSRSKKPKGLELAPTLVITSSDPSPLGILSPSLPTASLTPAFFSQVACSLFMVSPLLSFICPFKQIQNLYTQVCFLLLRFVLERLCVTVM
# Outline: as §1
# ETV2 = molecular target: T4, ETV2 (Homo sapiens, UniProt O00321 1-342); details: protein: recombinant; tags: N-terminal GST; dsDNA, one strand shown
# T4 sequence: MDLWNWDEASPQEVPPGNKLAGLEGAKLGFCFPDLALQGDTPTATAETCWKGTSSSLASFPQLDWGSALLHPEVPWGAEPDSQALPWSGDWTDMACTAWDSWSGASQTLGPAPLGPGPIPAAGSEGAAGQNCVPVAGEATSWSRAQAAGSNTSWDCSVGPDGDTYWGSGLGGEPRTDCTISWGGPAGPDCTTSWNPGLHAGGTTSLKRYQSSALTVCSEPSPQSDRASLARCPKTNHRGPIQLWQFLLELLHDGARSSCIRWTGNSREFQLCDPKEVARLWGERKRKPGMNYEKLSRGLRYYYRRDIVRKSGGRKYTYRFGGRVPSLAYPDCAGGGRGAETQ
# Outline: as §1
# ELF3 = molecular target: T5, ELF3 (Homo sapiens, UniProt P78545 1-371); details: protein: recombinant; tags: N-terminal GST; dsDNA, one strand shown
# T5 sequence: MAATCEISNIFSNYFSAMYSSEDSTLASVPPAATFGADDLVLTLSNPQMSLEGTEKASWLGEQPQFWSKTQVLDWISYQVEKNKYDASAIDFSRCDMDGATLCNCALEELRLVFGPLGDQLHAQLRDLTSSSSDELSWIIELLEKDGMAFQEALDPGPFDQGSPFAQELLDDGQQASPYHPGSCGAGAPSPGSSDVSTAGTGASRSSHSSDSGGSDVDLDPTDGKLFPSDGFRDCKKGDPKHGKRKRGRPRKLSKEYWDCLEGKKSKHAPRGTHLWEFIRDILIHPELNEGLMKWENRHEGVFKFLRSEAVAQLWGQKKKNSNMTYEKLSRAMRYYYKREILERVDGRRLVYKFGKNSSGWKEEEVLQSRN
# Outline: as §1
# CRX = CRX (Homo sapiens, UniProt O43186 1-299); details: protein: recombinant; tags: N-terminal GST; dsDNA, one strand shown
# Outline: as §1
# ETV1 = ETV1 (Homo sapiens, UniProt P50549 1-477); details: protein: recombinant; tags: N-terminal GST; dsDNA, one strand shown
# Outline: as §1
# Sequence of ETV5 (P41161 whole entry): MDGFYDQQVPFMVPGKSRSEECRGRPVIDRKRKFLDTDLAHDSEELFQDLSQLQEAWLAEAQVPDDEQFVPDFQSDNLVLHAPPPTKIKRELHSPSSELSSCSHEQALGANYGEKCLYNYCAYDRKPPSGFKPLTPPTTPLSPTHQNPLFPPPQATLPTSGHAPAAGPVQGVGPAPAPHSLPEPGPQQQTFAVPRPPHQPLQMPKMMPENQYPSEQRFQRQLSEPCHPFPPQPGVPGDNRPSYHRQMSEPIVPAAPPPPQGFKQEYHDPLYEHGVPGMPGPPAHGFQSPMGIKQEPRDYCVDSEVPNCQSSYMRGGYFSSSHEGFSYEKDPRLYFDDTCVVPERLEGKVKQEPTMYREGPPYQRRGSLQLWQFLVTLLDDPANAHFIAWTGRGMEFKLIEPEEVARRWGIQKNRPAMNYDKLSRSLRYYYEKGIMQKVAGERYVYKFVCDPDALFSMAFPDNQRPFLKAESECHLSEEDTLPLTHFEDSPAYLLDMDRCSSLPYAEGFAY
# Sequence of ELF4 (Q99607 whole entry): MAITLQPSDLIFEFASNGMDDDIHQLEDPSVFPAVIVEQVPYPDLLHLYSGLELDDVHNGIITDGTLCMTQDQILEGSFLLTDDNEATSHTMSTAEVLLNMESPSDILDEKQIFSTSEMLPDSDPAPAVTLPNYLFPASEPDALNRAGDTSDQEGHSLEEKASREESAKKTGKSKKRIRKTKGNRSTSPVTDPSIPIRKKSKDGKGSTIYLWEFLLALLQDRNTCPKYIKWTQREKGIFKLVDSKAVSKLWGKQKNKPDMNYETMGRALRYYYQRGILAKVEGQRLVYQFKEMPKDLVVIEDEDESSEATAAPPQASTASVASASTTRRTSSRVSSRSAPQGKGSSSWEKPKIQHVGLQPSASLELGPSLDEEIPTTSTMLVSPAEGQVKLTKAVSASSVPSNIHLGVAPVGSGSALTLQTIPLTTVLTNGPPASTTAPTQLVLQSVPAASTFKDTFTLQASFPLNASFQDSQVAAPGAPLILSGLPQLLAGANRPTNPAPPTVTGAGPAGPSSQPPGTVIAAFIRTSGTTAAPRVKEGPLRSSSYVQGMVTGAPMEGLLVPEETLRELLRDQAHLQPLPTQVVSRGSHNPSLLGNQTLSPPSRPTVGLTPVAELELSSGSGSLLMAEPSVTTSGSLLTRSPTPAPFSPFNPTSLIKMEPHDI
# Sequence of ETV1 (P50549 whole entry): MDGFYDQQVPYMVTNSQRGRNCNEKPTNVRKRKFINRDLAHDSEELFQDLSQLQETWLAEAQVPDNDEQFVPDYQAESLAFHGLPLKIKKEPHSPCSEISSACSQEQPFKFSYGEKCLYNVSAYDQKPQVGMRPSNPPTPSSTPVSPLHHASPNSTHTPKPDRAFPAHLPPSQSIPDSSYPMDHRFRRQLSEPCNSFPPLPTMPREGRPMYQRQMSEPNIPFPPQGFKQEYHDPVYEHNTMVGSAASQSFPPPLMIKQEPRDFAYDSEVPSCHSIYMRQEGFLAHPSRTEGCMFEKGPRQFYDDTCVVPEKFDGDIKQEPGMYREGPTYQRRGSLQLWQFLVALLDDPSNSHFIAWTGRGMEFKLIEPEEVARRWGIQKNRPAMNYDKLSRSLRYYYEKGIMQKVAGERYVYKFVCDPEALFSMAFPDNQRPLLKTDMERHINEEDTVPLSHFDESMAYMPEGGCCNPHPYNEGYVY
# Sequence of HSF1 (Q00613 whole entry): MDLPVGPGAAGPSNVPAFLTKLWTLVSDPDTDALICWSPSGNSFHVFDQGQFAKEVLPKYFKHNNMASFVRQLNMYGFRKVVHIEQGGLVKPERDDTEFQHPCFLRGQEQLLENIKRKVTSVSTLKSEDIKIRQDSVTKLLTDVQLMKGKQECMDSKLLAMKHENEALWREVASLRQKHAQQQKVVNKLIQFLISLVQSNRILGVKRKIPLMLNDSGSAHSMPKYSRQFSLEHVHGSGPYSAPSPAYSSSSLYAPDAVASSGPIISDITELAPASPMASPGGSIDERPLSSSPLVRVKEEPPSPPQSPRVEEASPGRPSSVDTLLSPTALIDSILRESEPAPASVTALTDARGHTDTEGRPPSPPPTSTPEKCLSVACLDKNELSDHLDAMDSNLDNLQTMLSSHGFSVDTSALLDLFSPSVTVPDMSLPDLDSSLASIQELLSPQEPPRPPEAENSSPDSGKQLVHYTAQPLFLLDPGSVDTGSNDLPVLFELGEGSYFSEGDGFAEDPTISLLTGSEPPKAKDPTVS
# Sequence of CRX (O43186 whole entry): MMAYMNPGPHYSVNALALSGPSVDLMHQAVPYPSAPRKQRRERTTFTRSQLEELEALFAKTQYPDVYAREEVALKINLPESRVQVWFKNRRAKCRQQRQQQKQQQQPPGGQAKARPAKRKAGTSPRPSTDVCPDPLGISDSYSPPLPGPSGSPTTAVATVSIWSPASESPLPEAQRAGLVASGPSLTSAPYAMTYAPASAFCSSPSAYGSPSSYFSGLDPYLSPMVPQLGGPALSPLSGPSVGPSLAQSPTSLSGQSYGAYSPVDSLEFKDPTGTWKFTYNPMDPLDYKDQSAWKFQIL
Sequence,binding signal (FEV),binding signal (ETV5),binding signal (HSF1),binding signal (SPIC),binding signal (ELF4),binding signal (ELK4),binding signal (ETV2),binding signal (ELF3),binding signal (CRX),binding signal (ETV1)
CTCTTT,"1.47 fold enrichment (6-mer frequency, TF over GST control)","1.42 fold enrichment (6-mer frequency, TF over GST control)","1.4 fold enrichment (6-mer frequency, TF over GST control)","1.35 fold enrichment (6-mer frequency, TF over GST control)","1.44 fold enrichment (6-mer frequency, TF over GST control)","1.31 fold enrichment (6-mer frequency, TF over GST control)","1.58 fold enrichment (6-mer frequency, TF over GST control)","1.4 fold enrichment (6-mer frequency, TF over GST control)","1.53 fold enrichment (6-mer frequency, TF over GST control)","1.44 fold enrichment (6-mer frequency, TF over GST control)"
TTCCCA,"1.16 fold enrichment (6-mer frequency, TF over GST control)","1.29 fold enrichment (6-mer frequency, TF over GST control)","1.08 fold enrichment (6-mer frequency, TF over GST control)","1.23 fold enrichment (6-mer frequency, TF over GST control)","1.26 fold enrichment (6-mer frequency, TF over GST control)","1.08 fold enrichment (6-mer frequency, TF over GST control)","1.13 fold enrichment (6-mer frequency, TF over GST control)","1.27 fold enrichment (6-mer frequency, TF over GST control)","1.16 fold enrichment (6-mer frequency, TF over GST control)","1.2 fold enrichment (6-mer frequency, TF over GST control)"
ATTTCT,"1.43 fold enrichment (6-mer frequency, TF over GST control)","1.39 fold enrichment (6-mer frequency, TF over GST control)","2.3 fold enrichment (6-mer frequency, TF over GST control)","1.49 fold enrichment (6-mer frequency, TF over GST control)","1.4 fold enrichment (6-mer frequency, TF over GST control)","1.66 fold enrichment (6-mer frequency, TF over GST control)","1.4 fold enrichment (6-mer frequency, TF over GST control)","1.76 fold enrichment (6-mer frequency, TF over GST control)","1.68 fold enrichment (6-mer frequency, TF over GST control)","1.51 fold enrichment (6-mer frequency, TF over GST control)"
AATATC,"1.56 fold enrichment (6-mer frequency, TF over GST control)","1.53 fold enrichment (6-mer frequency, TF over GST control)","1.49 fold enrichment (6-mer frequency, TF over GST control)","1.49 fold enrichment (6-mer frequency, TF over GST control)","1.44 fold enrichment (6-mer frequency, TF over GST control)","1.48 fold enrichment (6-mer frequency, TF over GST control)","1.73 fold enrichment (6-mer frequency, TF over GST control)","1.55 fold enrichment (6-mer frequency, TF over GST control)","1.55 fold enrichment (6-mer frequency, TF over GST control)","1.56 fold enrichment (6-mer frequency, TF over GST control)"
TCCTCC,"1.55 fold enrichment (6-mer frequency, TF over GST control)","1.59 fold enrichment (6-mer frequency, TF over GST control)","1.27 fold enrichment (6-mer frequency, TF over GST control)","1.57 fold enrichment (6-mer frequency, TF over GST control)","1.62 fold enrichment (6-mer frequency, TF over GST control)","1.48 fold enrichment (6-mer frequency, TF over GST control)","1.86 fold enrichment (6-mer frequency, TF over GST control)","1.22 fold enrichment (6-mer frequency, TF over GST control)","1.4 fold enrichment (6-mer frequency, TF over GST control)","1.53 fold enrichment (6-mer frequency, TF over GST control)"
TGAATT,"1.18 fold enrichment (6-mer frequency, TF over GST control)","1.15 fold enrichment (6-mer frequency, TF over GST control)","1.23 fold enrichment (6-mer frequency, TF over GST control)","1.34 fold enrichment (6-mer frequency, TF over GST control)","1.16 fold enrichment (6-mer frequency, TF over GST control)","1.01 fold enrichment (6-mer frequency, TF over GST control)","1.19 fold enrichment (6-mer frequency, TF over GST control)","1.12 fold enrichment (6-mer frequency, TF over GST control)","1.38 fold enrichment (6-mer frequency, TF over GST control)","1.23 fold enrichment (6-mer frequency, TF over GST control)"
ACTATT,"1.25 fold enrichment (6-mer frequency, TF over GST control)","1.22 fold enrichment (6-mer frequency, TF over GST control)","1.33 fold enrichment (6-mer frequency, TF over GST control)","1.44 fold enrichment (6-mer frequency, TF over GST control)","1.3 fold enrichment (6-mer frequency, TF over GST control)","1.35 fold enrichment (6-mer frequency, TF over GST control)","1.31 fold enrichment (6-mer frequency, TF over GST control)","1.32 fold enrichment (6-mer frequency, TF over GST control)","1.28 fold enrichment (6-mer frequency, TF over GST control)","1.28 fold enrichment (6-mer frequency, TF over GST control)"

# Reference: publication PMC7862700, “An all-to-all approach to the identification of sequence-specific readers for epigenetic DNA modifications on cytosine”
